Consider four molecules from PubChem BioAssay.

A short description of experiment [1]: optical density shifts of acrAB sulA E. coli – strain DRC41, OD650, 48 h, E. coli filamentation inducer project, primary screen (AID 1152).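 Note: E. coli MC1000 strain DRC41 lacking acrAB efflux pump and sulA.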 The settings on record: higher = more signal, called active from +8 up or from −8 down.
A short description of experiment [2]: probe aLefty1 binding on compound microarray – biochemical, small-molecule microarray, 635/667 nm fluorescence, primary screen (AID 1153).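 Note: score merges spot fluorescence with signal-to-noise ratio from the scanned slide images.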 The following applies: higher = more signal.
The nature of experiment [3]: plasmodial surface anion channel blockers, osmotic lysis – cell-based, P. falciparum Indochina, OD700, 1 h, primary screen (AID 1154). The settings on record: P. falciparum Indochina infected RBC osmotic lysis, higher = more signal, called active from +8 up or from −8 down.
Experiment [4] can be described thus: plasmodial surface anion channel blockers, osmotic lysis – cell-based, P. falciparum Indochina, OD700, 2 h, primary screen (AID 1155).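 Note: lysis reports solute entry through the parasite surface anion channel PSAC.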 The settings on record: P. falciparum Indochina infected erythrocytes, higher = more signal, called active from +8 up or from −8 down.
A short description of experiment [5]: changes in parasitized red cell lysis, either direction – P. falciparum Indochina, OD700, 3 h, PSAC antagonist project, primary screen (AID 1156). The following applies: P. falciparum-infected erythrocytes, osmotic lysis, higher = more signal, called active from +8 up or from −8 down.
A short description of experiment [6]: plasmodial surface anion channel blockers, osmotic lysis – cell-based, P. falciparum Indochina, OD700, 18 h, primary screen (AID 1157). The following applies: P. falciparum Indochina infected erythrocytes, osmotic lysis OD700, 18 h; higher = more signal, called active from +8 up or from −8 down.
Experiment [7] is described as follows: S6 kinase pathway phospho-S6 level changes – cell-based, A549, cytoblot, luminescence, serum-stimulated, primary screen (AID 1158).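 Note: serum-stimulated A549 lung adenocarcinoma cells; signal is phosphorylated S6 detected by cytoblot immunostaining with HRP secondary.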 The following applies: 5 h, higher = more signal.
In experiment [8] the target is NADPH oxidase 2 (Homo sapiens) (UniProt P04839). Briefly: compounds shifting NOX2 Amplex Red fluorescence – cell-based, HEK293-NOX2, PMA-stimulated, NOX inhibitor project, primary screen (AID 1159). Note: test concentration not given here. The following applies: 45 min, higher = more signal, called active from +8 up or from −8 down.
Experiment [9] has as its target NADPH oxidase 4 (Homo sapiens) (UniProt Q9NPH5). Briefly: compounds shifting NOX4 Amplex Red fluorescence – cell-based, HEK293-NOX4, tetracycline-induced, NOX inhibitor project, primary screen (AID 1160). The settings on record: HEK293-NOX4, Amplex Red H2O2 fluorescence, 45 min; higher = more signal, called active from +8 up or from −8 down.
Experiment [10] concerns the target NADPH oxidase 5 (Homo sapiens) (UniProt Q96PH1). In words: compounds shifting NOX5 Amplex Red fluorescence – cell-based, HEK293-NOX5, NOX inhibitor project, primary screen (AID 1161). The settings on record: HEK293-NOX5, ionomycin, 45 min, higher = more signal.
Experiment [11] can be described thus: compound effects on lung adenocarcinoma cell viability – A549, calcein-AM fluorescence, 48 h, basal, profiling panel (AID 1162). Note: test concentration not given here. The following applies: higher = more signal.
Experiment [12] in a line: compound effects on differentiated 3T3-L1 adipocyte viability – cell-based, 3T3-L1 adipocytes, calcein-AM fluorescence, 48 h, basal, profiling panel (AID 1163). Note: test concentration not given here. The following applies: 3T3-L1 adipocytes viability, higher = more signal.
A short description of experiment [13]: compound effects on hepatocellular carcinoma cell viability – HepG2, calcein-AM fluorescence, 48 h, basal, profiling panel (AID 1164). Note: test concentration not given here. The settings on record: higher = more signal.
The nature of experiment [14]: compound effects on multiple myeloma cell viability – MM1S, calcein-AM fluorescence, 48 h, basal, profiling panel (AID 1165).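 Note: viability of MM1S multiple myeloma cells under basal unstimulated conditions; test concentration not given here.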 The settings on record: higher = more signal.
Experiment [15] can be described thus: calcein-AM signal in unstimulated myeloma cells – cell-based, calcein-AM fluorescence, 48 h, PK04 Diversity Set, profiling panel (AID 1166).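 Note: cells grown under basal conditions without added stimulus; test concentration not given here.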 The settings on record: RPMI8226 myeloma viability, higher = more signal.
A short description of experiment [16]: JC-1 mitochondrial signal, unstimulated HepG2 cells – cell-based, JC-1 fluorescence, 24 h, 100 nL compound, profiling panel (AID 1167). Note: test concentration not given here. The following applies: HepG2 mitochondrial potential, higher = more signal.
Experiment [17] is described as follows: JC-1 mitochondrial signal, unstimulated adipocytes – cell-based, JC-1 fluorescence, 3T3-L1 adipocytes, 24 h, 100 nL compound, profiling panel (AID 1168). Note: test concentration not given here. The following applies: JC-1 mitochondrial fluorescence, higher = more signal, called active from +8 up or from −8 down.
Experiment [18] in a line: JC-1 mitochondrial signal, unstimulated myeloma cells – cell-based, JC-1 fluorescence, RPMI8226, 24 h, 100 nL compound, profiling panel (AID 1169). Note: test concentration not given here. The settings on record: JC-1 mitochondrial potential fluorescence, higher = more signal.
Experiment [19] is described as follows: JC-1 mitochondrial signal, unstimulated MM1S myeloma – cell-based, JC-1 fluorescence, 24 h, 100 nL compound, profiling panel (AID 1170). Note: test concentration not given here. The following applies: MM1S mitochondrial potential, higher = more signal.
Experiment [20] can be described thus: resazurin metabolic signal in A549 cells – cell-based, resazurin fluorescence, 24 h, PK04 Diversity Set, profiling panel (AID 1171). Note: test concentration not given here. The settings on record: A549 viability, higher = more signal, called active from +8 up or from −8 down.

Calls of active or inactive are those of the source.

Chain of NADPH oxidase 5 (Homo sapiens) (Q96PH1 whole entry, looked up): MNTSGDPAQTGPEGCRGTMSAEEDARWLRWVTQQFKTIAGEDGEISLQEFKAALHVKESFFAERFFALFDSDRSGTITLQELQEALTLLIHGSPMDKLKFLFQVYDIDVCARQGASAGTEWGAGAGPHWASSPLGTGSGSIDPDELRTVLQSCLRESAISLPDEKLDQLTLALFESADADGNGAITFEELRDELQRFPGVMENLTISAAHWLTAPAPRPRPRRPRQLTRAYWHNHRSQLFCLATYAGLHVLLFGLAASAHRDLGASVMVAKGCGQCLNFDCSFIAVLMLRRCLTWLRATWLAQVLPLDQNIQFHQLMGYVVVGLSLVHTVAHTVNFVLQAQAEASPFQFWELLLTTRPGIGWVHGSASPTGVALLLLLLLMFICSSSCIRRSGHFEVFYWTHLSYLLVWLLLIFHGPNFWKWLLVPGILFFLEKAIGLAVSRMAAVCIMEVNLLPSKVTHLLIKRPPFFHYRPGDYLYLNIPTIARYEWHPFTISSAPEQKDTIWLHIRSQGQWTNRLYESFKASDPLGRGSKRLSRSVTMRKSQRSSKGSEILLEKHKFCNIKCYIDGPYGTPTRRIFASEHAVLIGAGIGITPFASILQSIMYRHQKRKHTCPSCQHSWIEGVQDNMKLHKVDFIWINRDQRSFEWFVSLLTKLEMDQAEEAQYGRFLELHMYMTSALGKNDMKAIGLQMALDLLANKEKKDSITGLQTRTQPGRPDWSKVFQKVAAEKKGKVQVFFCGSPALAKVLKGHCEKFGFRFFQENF
Chain of NADPH oxidase 4 (Homo sapiens) (Q9NPH5 whole entry, looked up): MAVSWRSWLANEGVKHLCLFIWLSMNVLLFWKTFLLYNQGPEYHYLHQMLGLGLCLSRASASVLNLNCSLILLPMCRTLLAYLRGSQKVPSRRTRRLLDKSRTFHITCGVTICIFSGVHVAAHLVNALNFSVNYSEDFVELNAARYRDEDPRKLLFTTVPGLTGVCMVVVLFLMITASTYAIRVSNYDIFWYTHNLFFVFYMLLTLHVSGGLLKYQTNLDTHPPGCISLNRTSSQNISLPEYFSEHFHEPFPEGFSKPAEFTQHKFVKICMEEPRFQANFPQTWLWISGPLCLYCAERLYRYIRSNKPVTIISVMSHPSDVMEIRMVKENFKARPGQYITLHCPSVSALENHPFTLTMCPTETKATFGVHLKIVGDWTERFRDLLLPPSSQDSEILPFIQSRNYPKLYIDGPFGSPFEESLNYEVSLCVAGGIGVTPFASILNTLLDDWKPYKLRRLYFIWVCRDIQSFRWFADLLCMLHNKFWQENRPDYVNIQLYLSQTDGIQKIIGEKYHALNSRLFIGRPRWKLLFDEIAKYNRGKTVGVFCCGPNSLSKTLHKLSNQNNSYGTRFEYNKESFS
Chain of NADPH oxidase 2 (Homo sapiens) (P04839 whole entry, looked up): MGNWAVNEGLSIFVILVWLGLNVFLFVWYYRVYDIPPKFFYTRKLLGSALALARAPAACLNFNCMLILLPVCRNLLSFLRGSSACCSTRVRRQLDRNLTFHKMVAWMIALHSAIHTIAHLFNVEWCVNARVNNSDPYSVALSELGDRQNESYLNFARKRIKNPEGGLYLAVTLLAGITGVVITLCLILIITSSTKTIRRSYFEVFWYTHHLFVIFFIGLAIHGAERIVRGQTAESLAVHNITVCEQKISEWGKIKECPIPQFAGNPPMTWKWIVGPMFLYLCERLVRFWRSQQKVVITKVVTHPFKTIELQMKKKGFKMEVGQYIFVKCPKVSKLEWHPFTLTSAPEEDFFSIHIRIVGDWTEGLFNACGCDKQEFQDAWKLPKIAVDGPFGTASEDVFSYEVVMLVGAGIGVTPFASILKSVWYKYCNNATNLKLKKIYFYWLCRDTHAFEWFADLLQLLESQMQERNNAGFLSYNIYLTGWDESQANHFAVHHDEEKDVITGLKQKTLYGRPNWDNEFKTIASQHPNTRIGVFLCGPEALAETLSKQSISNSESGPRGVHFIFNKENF

For the molecule `C=C(/C(=C/C[C@H](OC(=O)c1ccncc1)c1ccccc1OCCO)c1cc(C(=O)OC)ccc1OC)C(C)C`, the z-score in experiment [1] was -0.458 (inactive); in experiment [3], 14.9 (active); in experiment [4], 2.53 (inactive); in experiment [5] it was 2.19 (inactive); in experiment [6] it was 1.02 (inactive); in [7], 0.222. In addition, the z-score in experiment [8] is 1.22 (inactive); in experiment [9] it was -0.614 (inactive); in experiment [10], -1.29; in experiment [11], 0.0292; in experiment [12], 0.322; in experiment [13], -0.275. Moreover, the z-score was -1.85 in experiment [14]; -0.122 in [15]; 0.589 in [16]; -0.617 (inactive) in experiment [17]; -0.429 in experiment [18]; 0.00378 in [19]. In experiment [20], the z-score is 1.47 (inactive). The composite z-score in experiment [2] was 0.428.
Consider `COCCCN1C(=O)[C@@]2(Cc3ccccc31)c1ccccc1C(=O)N(Cc1ccccc1OC)[C@H]2c1ccc(CO)cc1`, for which the z-score is 0.168 (inactive) in [1]; 0.883 (inactive) in experiment [3]; 0.216 (inactive) in experiment [4]; 0.0049 (inactive) in experiment [5]; -0.185 (inactive) in experiment [6]; 0.592 in [7]. Further, the z-score was 0.0278 (inactive) in experiment [8]; 0.545 (inactive) in [9]; 1.41 in [10]; -0.609 in experiment [11]; 1.12 in experiment [12]; -0.95 in [13]. In addition, the z-score in experiment [14] was -0.492; in [15], -0.452; in experiment [16] it was -0.499; in [17], -0.722 (inactive); in experiment [18], 0.695; in experiment [19], -0.0862. Besides, the z-score in experiment [20] is -0.458 (inactive). The composite z-score in experiment [2] is 0.193.
`C[N+](C)(C)CCCCCCNC(=O)[C@H]1C[C@H]2C(=O)NCC(=O)N2[C@H]1c1cccc(OCCO)c1`: the z-score in [1] was -0.191 (inactive); in experiment [3], 2.76 (inactive); in [4], 0.462 (inactive); in experiment [5], -1.36 (inactive); in experiment [6], 0.179 (inactive); in experiment [7], 0.142. For the same molecule, the z-score in [8] was 0.752 (inactive); in experiment [9], 1.12 (inactive); in experiment [10], 1.24; in [11] it was -0.292; in [12], -0.207; in experiment [13], -0.528. Further, the z-score in experiment [14] is 0.112; in experiment [15], 0.579; in experiment [16], -1.52; in experiment [17], -0.529 (inactive); in experiment [18] it was 0.0573; in experiment [19] it was 0.127. In experiment [20], the z-score was 0.749 (inactive). In addition, the composite z-score in [2] was -0.259.
With `Cc1c(NC(=O)/C(C#N)=C/c2ccc(Cl)cc2)c(=O)n(-c2ccccc2)n1C`, the z-score is 0.764 (inactive) in experiment [1]; 6.41 (inactive) in [3]; -0.238 (inactive) in [4]; -0.597 (inactive) in experiment [5]; -1.44 (inactive) in experiment [6]; 0.776 in experiment [7]. For the same molecule, the z-score in experiment [8] is -2.29 (inactive); in experiment [9], -0.376 (inactive); in experiment [10], 1.22; in experiment [11] it was 1.48; in experiment [12] it was 0.22; in [13], 0.115. Moreover, the z-score in experiment [14] was 0.69; in experiment [15] it was -2.03; in experiment [16] it was 0.497; in experiment [17], 0.585 (inactive); in [18], -0.0999; in experiment [19] it was -0.512. Further, the z-score in experiment [20] is -0.354 (inactive). This molecule also had a composite z-score in experiment [2] of 0.0042.
